From PubChem BioAssay AID1159580 (chemical genetic matrix, 2015)
The campaign covered roughly 5,500 compounds. About 2,000 (36%) were called active. Roughly 18% stayed inconclusive and do not appear here. Rule as the data show it: active = normalized growth mostly below about 0.91 (no sharp cut-off); inconclusive = no clear call, values can overlap the other calls; inactive = mostly above about 0.92. The list shows a part of the results.

Assay: chemical genetic growth profiling, strain panel (AID 1159580);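 also: tested at 20 µM; growth read once vehicle control cultures reached saturation at 30 °C; 1 = growth at the plate median or of vehicle wells; lower values mean less growth of the strain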
Conditions: growth OD

Measured: normalized growth

COc1ccc2c(c1)OC[C@@H](Cc1ccc(OC)c(OC)c1)[C@@H]2O
inactive: S. cerevisiae deletion strains, locus YJR075W, strain HOC1, stronger effect = lower value 0.951 | S. cerevisiae deletion strains, locus YKL009W, strain mrt4, stronger effect = lower value 0.985 | S. cerevisiae deletion strains, locus YKL068W, stronger effect = lower value 0.988 | S. cerevisiae deletion strains, locus YKL085W, strain MDH1 (second series), stronger effect = lower value 0.956 | S. cerevisiae deletion strains, locus YKL085W, strain MDH1, stronger effect = lower value 0.956 | S. cerevisiae deletion strains, locus YKL160W, strain elf1, stronger effect = lower value 1 | S. cerevisiae deletion strains, locus YKL190W, strain CNB1, stronger effect = lower value 1 | S. cerevisiae deletion strains, locus YKR026C, strain gcn3, stronger effect = lower value 0.992 | S. cerevisiae deletion strains, locus YKR091W, strain srl3, stronger effect = lower value 0.988 | S. cerevisiae deletion strains, locus YLL001W, strain dnm1, stronger effect = lower value 0.99 | S. cerevisiae deletion strains, locus YLL026W, stronger effect = lower value 0.995 | S. cerevisiae deletion strains, locus YLL041C, strain sdh2, stronger effect = lower value 0.989 | S. cerevisiae deletion strains, locus YLR027C, strain aat2, stronger effect = lower value 0.989 | S. cerevisiae deletion strains, locus YLR039C, strain RIC1, stronger effect = lower value 0.749 | S. cerevisiae deletion strains, locus YLR058C, strain SHM2, stronger effect = lower value 0.997 | S. cerevisiae deletion strains, locus YLR102C, strain apc9, stronger effect = lower value 0.987 | S. cerevisiae deletion strains, locus YLR113W, strain HOG1, stronger effect = lower value 0.875 | S. cerevisiae deletion strains, locus YLR221C, strain rsa3, stronger effect = lower value 1.01 | S. cerevisiae deletion strains, locus YLR258W, strain gsy2, stronger effect = lower value 0.979 | S. cerevisiae deletion strains, locus YLR262C, strain YPT6, stronger effect = lower value 0.805 | S. cerevisiae deletion strains, locus YLR268W, strain sec22, stronger effect = lower value 0.999 | S. cerevisiae deletion strains, locus YLR320W, strain mms22, stronger effect = lower value 0.971 | S. cerevisiae deletion strains, locus YLR330W, strain CHS5, stronger effect = lower value 0.993 | S. cerevisiae deletion strains, locus YLR342W, strain FKS1 (second series), stronger effect = lower value 0.958 | S. cerevisiae deletion strains, locus YLR342W, strain FKS1, stronger effect = lower value 0.973 | S. cerevisiae deletion strains, locus YLR357W, strain rsc2, stronger effect = lower value 0.998 | S. cerevisiae deletion strains, locus YLR370C, strain arc18, stronger effect = lower value 1 | S. cerevisiae deletion strains, locus YLR371W, strain rom2, stronger effect = lower value 0.985 | S. cerevisiae deletion strains, locus YLR384C, strain iki3, stronger effect = lower value 0.982 | S. cerevisiae deletion strains, locus YLR418C, strain cdc73, stronger effect = lower value 1.01 | S. cerevisiae deletion strains, locus YML016C, strain PPZ1, stronger effect = lower value 1 | S. cerevisiae deletion strains, locus YML032C, strain rad52, stronger effect = lower value 0.981 | S. cerevisiae deletion strains, locus YML120C, strain ndi1, stronger effect = lower value 0.986 | S. cerevisiae deletion strains, locus YML124C, strain tub3, stronger effect = lower value 0.988 | S. cerevisiae deletion strains, locus YMR058W, strain fet3, stronger effect = lower value 1.01 | S. cerevisiae deletion strains, locus YMR078C, strain ctf18, stronger effect = lower value 0.986 | S. cerevisiae deletion strains, locus YMR125W, strain sto1, stronger effect = lower value 1.01 | S. cerevisiae deletion strains, locus YMR129W, stronger effect = lower value 0.985 | S. cerevisiae deletion strains, locus YMR205C, strain PFK2, stronger effect = lower value 0.955 | S. cerevisiae deletion strains, locus YMR223W, strain ubp8, stronger effect = lower value 0.987 | S. cerevisiae deletion strains, locus YMR231W, strain pep5, stronger effect = lower value 0.987 | S. cerevisiae deletion strains, locus YMR263W, strain SAP30, stronger effect = lower value 1.01 | S. cerevisiae deletion strains, locus YMR307W, strain GAS1, stronger effect = lower value 0.945 | S. cerevisiae deletion strains, locus YNL067W, strain RPL9B, stronger effect = lower value 1.01 | S. cerevisiae deletion strains, locus YNL071W, strain lat1, stronger effect = lower value 0.994 | S. cerevisiae deletion strains, locus YNL128W, strain TEP1, stronger effect = lower value 1.01 | S. cerevisiae deletion strains, locus YNL153C, strain GIM3, stronger effect = lower value 1.01 | S. cerevisiae deletion strains, locus YNL183C, strain NPR1, stronger effect = lower value 0.933 | S. cerevisiae deletion strains, locus YNL209W, strain ssb2, stronger effect = lower value 1.01 | S. cerevisiae deletion strains, locus YNL233W, strain BNI4, stronger effect = lower value 0.978 | S. cerevisiae deletion strains, locus YNL248C, strain rpa49, stronger effect = lower value 1.01 | S. cerevisiae deletion strains, locus YNL250W, strain rad50, stronger effect = lower value 1 | S. cerevisiae deletion strains, locus YNL271C, strain bni1, stronger effect = lower value 0.992 | S. cerevisiae deletion strains, locus YNL298W, strain CLA4, stronger effect = lower value 0.992 | S. cerevisiae deletion strains, locus YNL307C, strain MCK1, stronger effect = lower value 0.953 | S. cerevisiae deletion strains, locus YNL322C, strain KRE1 (second series), stronger effect = lower value 0.967 | S. cerevisiae deletion strains, locus YNL322C, strain KRE1, stronger effect = lower value 0.999 | S. cerevisiae deletion strains, locus YNR049C, strain mso1, stronger effect = lower value 0.99 | S. cerevisiae deletion strains, locus YNR052C, strain pop2, stronger effect = lower value 0.977 | S. cerevisiae deletion strains, locus YOL006C, strain TOP1, stronger effect = lower value 0.993 | S. cerevisiae deletion strains, locus YOL147C, strain pex11, stronger effect = lower value 0.985 | S. cerevisiae deletion strains, locus YOR001W, strain rrp6, stronger effect = lower value 1.01 | S. cerevisiae deletion strains, locus YOR061W, strain CKA2, stronger effect = lower value 1 | S. cerevisiae deletion strains, locus YOR069W, strain VPS5, stronger effect = lower value 0.992 | S. cerevisiae deletion strains, locus YOR070C, strain gyp1, stronger effect = lower value 0.998 | S. cerevisiae deletion strains, locus YOR080W, strain dia2, stronger effect = lower value 0.974 | S. cerevisiae deletion strains, locus YOR083W, strain WHI5, stronger effect = lower value 0.987 | S. cerevisiae deletion strains, locus YOR106W, strain vam3, stronger effect = lower value 1.02 | S. cerevisiae deletion strains, locus YOR136W, strain idh2, stronger effect = lower value 0.991 | S. cerevisiae deletion strains, locus YOR144C, strain elg1, stronger effect = lower value 0.987 | S. cerevisiae deletion strains, locus YOR184W, strain ser1, stronger effect = lower value 0.952 | S. cerevisiae deletion strains, locus YOR231W, strain MKK1, stronger effect = lower value 0.976 | S. cerevisiae deletion strains, locus YOR265W, strain rbl2, stronger effect = lower value 1.01 | S. cerevisiae deletion strains, locus YOR270C, strain vph1, stronger effect = lower value 1.01 | S. cerevisiae deletion strains, locus YOR290C, strain snf2, stronger effect = lower value 1 | S. cerevisiae deletion strains, locus YOR316C, strain cot1, stronger effect = lower value 0.99 | S. cerevisiae deletion strains, locus YPL051W, strain arl3, stronger effect = lower value 0.982 | S. cerevisiae deletion strains, locus YPL055C, strain LGE1, stronger effect = lower value 0.996 | S. cerevisiae deletion strains, locus YPL078C, strain atp4, stronger effect = lower value 1.01 | S. cerevisiae deletion strains, locus YPL106C, strain sse1, stronger effect = lower value 0.99 | S. cerevisiae deletion strains, locus YPL240C, strain hsp82, stronger effect = lower value 0.995 | S. cerevisiae deletion strains, locus YPL241C, strain CIN2, stronger effect = lower value 0.998 | S. cerevisiae deletion strains, locus YPL256C, strain CLN2, stronger effect = lower value 0.983 | S. cerevisiae deletion strains, locus YPR119W, strain clb2, stronger effect = lower value 0.983 | S. cerevisiae deletion strains, locus YPR141C, strain kar3, stronger effect = lower value 0.995 | S. cerevisiae deletion strains, locus YPR163C, strain tif3, stronger effect = lower value 0.995 | S. cerevisiae deletion strains, locus YPR167C, strain met16, stronger effect = lower value 0.985 | S. cerevisiae deletion strains, strain wtn01, stronger effect = lower value 0.982 | S. cerevisiae strains, strain wild type, stronger effect = lower value 1.01
active: S. cerevisiae deletion strains, locus YKR001C, strain vps1, stronger effect = lower value 0.892 | S. cerevisiae deletion strains, locus YLR262C, strain YPT6 (second series), stronger effect = lower value 0.831
